Compound activity deposited in PubChem by National Center for Advancing Translational Sciences (NCATS).
In the library only some 4.3% were active in any assay of this set; here they are far more common.
D3 antag – blocks the human D3 dopamine receptor. P35462. D3R cells, DiscoveRx beta-arrestin luminescence, antagonist mode; active compounds read low. max response, negative = inhibition, %. 2.5% of 360,000 active. AID 652054; in the data active = max response below about -50%; inconclusive = no clear call, values can overlap the other calls
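Cells plated overnight at 1500 cells/well, then exposed to library compounds with dopamine controls for 90 minutes at 37 degrees C. DiscoveRx reagent added for 30–60 minutes at room temperature; luminescence read, quantitative HTS format.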
GLP1R ag – activates the human GLP-1 receptor; HEK293 GLP-1R CRE-luciferase, luminescence, 4-6 h; cells express a hypersensitive GLP-1R form; 0.007% of 380,000 active; Potency, µM (top dose mostly 45.6 µM), usual class: activators; P43220; AID 624172
Target sequence (P43220 whole entry, looked up): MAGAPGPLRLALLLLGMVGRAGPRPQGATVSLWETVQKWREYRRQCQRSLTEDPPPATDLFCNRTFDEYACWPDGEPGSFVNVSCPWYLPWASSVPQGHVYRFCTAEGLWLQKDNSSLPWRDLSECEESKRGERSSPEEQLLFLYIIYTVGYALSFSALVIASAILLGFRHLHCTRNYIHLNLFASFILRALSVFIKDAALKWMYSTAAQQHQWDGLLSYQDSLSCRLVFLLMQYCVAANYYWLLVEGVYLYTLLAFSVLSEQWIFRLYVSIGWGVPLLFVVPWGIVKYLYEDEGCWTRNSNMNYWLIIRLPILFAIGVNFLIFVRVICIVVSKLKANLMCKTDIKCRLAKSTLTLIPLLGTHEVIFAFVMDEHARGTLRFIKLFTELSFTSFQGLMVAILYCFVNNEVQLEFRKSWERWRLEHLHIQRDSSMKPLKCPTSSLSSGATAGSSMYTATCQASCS
GLP1R inv ag – GLP-1 receptor (human) inverse agonism; Potency, µM (series often up to 38.3 µM), most hits filed as inhibitors; HEK293 GLP-1R CRE-luciferase, luminescence, 24 h; GLP-1R form is constitutively active; 1.6% of 410,000 active; P43220; also: nearly all actives have a fitted effect of over 55% in size
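Using stably transfected HEK293 (constitutively active GLP-1R, cAMP-luciferase reporter), compounds were incubated 24 hr and luciferase measured by luminescence.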
D3 ag – activates the human D3 dopamine receptor; P35462; 0.58% of 410,000 active; AID 652048; D3R DiscoveRx beta-arrestin cells, luminescence, 90 min; max activation, %; in the data active = max activation above about 30%
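Cells at 1500/well, incubated overnight, then treated with pinned compounds (dopamine as control) for 90 min at 37 degrees C. DiscoveRx reagent added for 30 - 60 minutes at room temperature; luminescence read.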
Numbers stand for hits. Unless noted, calls follow the shape of the dose curve; as a rule, active = well fitted curve in the direction sought with a large enough effect; inconclusive = small, poorly fitted or top-dose-only effect, or another doubt; inactive = no such curve, though single readings can be large; an effect the other way counts as inactive or inconclusive.

For Cc1cc(NC(=O)CSc2ncc(C(=O)Nc3ccc(C)c(C)c3)c(=O)n2C)no1 the results were GLP1R inv ag inactive and D3 ag inactive.
Cc1ccc(NC(=O)c2cc(S(=O)(=O)NCCc3ccccc3)ccc2F)cc1Cl was read as D3 antag inactive, GLP1R ag inactive, GLP1R inv ag inconclusive and D3 ag inactive.
Screening CCSc1nn(CC(=O)Nc2cccc(CC)c2)c(N)c1S(=O)(=O)c1ccccc1 returned GLP1R inv ag inconclusive and D3 ag inactive.
`COc1ccc(C(=O)NCCN2CCCC2)cc1` gave D3 antag -54, GLP1R ag inactive, GLP1R inv ag inactive and D3 ag inactive.
Screening CC(C)(C)c1ccc(Oc2ccc(NC(=O)c3ccco3)cn2)cc1 returned D3 antag inactive, GLP1R ag inactive, GLP1R inv ag 2.51µM and D3 ag inactive.
For COc1cccc(CNC(=O)CCCn2ncn3c(cc4occc43)c2=O)c1OC the results were GLP1R inv ag inactive and D3 ag inactive.
`Cc1cc(C)c(S(=O)(=O)N2CCN(C(=O)c3ccc(-n4nc(C)c(Cl)c4C)cc3)CC2)c(C)c1` gave D3 antag inactive, GLP1R ag inactive, GLP1R inv ag 7.1µM and D3 ag 101.
Screening O=S(=O)(c1ccc(-c2csc(=Nc3ccc(OC(F)(F)Cl)cc3)n2CCCO)cc1)N1CCCC1 returned GLP1R inv ag 10µM and D3 ag inactive.
For COc1cc(O)c(CC=C(C)C)c(O)c1C(=O)CCc1ccc(O)cc1 the results were D3 antag inactive, GLP1R ag inactive, GLP1R inv ag 2.5µM and D3 ag inactive.
`COC(=O)C(=C/C(C)=C/c1cccnc1)C(=O)OC` gave D3 antag -51.8, GLP1R ag inactive, GLP1R inv ag inconclusive and D3 ag inactive.
Cc1ccc(CNc2oc(-c3ccco3)nc2S(=O)(=O)c2ccccc2)cc1 was read as D3 antag inactive, GLP1R ag inactive, GLP1R inv ag 10µM and D3 ag inactive.
Cc1cccc(CSc2ccc3nnc(CCNS(=O)(=O)c4ccccc4)n3n2)c1 was read as GLP1R inv ag inactive and D3 ag inactive.
For CCc1ccc(OCC(=O)N(Cc2ccco2)Cc2ccccc2Cl)cc1 the results were GLP1R inv ag 10µM and D3 ag inactive.
`O=C(C1=C(c2ccccc2)C(=O)c2ccccc2C1=O)c1ccccc1` gave D3 antag -95, GLP1R ag inactive, GLP1R inv ag inconclusive and D3 ag inactive.
COc1ccccc1/C=C/C=N/n1c(-c2ccc(Cl)cc2)n[nH]c1=S was read as D3 antag -63, GLP1R ag inactive, GLP1R inv ag inactive and D3 ag inactive.
CCCc1nc2oc3c(NCCCN(C)C)ncnc3c2c2c1CCCC2 was read as D3 antag inactive, GLP1R ag inactive, GLP1R inv ag inconclusive and D3 ag inactive.
CC(C)(C)c1ccc(C(=O)NNc2cc(Cl)cc(Cl)c2)cc1 was read as D3 antag inactive, GLP1R ag inactive, GLP1R inv ag inconclusive and D3 ag inactive.
Screening CC[C@H]1OC(=O)[C@H](C)[C@@H](O[C@H]2C[C@@](C)(OC)[C@@H](O)[C@H](C)O2)[C@H](C)[C@@H](O[C@@H]2O[C@H](C)C[C@H](N(C)C)[C@H]2O)[C@](C)(O)C[C@H](C)C(=NOCOCCOC)[C@H](C)[C@@H](O)[C@]1(C)O returned GLP1R ag inactive.
Screening COc1ccc(C)cc1NC(=O)CN1C(=O)CCc2cc(S(=O)(=O)N3CCOCC3)ccc21 returned GLP1R inv ag inactive and D3 ag inactive.
Screening CC(C)(C)c1cc(C(=S)N2CCCC2)cc(C(C)(C)C)c1O returned D3 antag inactive, GLP1R ag inactive, GLP1R inv ag 8.9µM and D3 ag inactive.
Cc1ccc2c(c1)C(=O)C(=O)N2Cc1ccc(C(F)(F)F)cc1 was read as D3 antag -51, GLP1R ag inactive, GLP1R inv ag inactive and D3 ag inactive.
`CC(=O)CC1c2cc(F)ccc2C=C(c2ccsc2)N1c1ccc(C#CC2(O)CCCCC2)cc1` (configuration not stated) gave D3 antag inactive, GLP1R ag inactive, GLP1R inv ag inconclusive and D3 ag inactive.
CCOc1ccccc1CNC(=O)c1ccc(Cn2c(=O)c3cccn3c3cccnc32)cc1 was read as GLP1R inv ag inactive and D3 ag inactive.
Screening O=C(CN1C(=O)COc2ccc(S(=O)(=O)N3CCOCC3)cc21)Nc1ccc(F)c(Cl)c1 returned GLP1R inv ag inactive and D3 ag inactive.
